Experimental findings from the supplement of paper PMC10338343 are described below.

± gives the standard deviation.

For the assay, the system named is EfPiwi piRISC loaded with piRNA #1 (26 nt). As to the kind of experiment: pre-steady-state target cleavage rate (min^-1); auxiliary factor: 500 nM Ephydatia muelleri Gtsf1; guide: piRNA #1 5'p-UGAGGUAGUAGGUUGUAUAGUAUCCA; MIWI and MILI are mouse PIWI proteins and EfPiwi is from a freshwater sponge; tags in brackets are library labels; higher = faster piRNA-guided slicing of the target. The protocol: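 Cleave-'n-Seq: a library of target RNAs (target site in constant flanks) at […] was incubated with 1 nM active freshwater sponge Ephydatia fluviatilis Piwi piRISC (synthetic 5'-monophosphorylated piRNA guide) with or without 500 nM EmGtsf1 at 33 °C for 1 min to 16 h. Uncleaved targets were sequenced and the pooled three trials fitted to a burst-and-steady-state model to give the pre-steady-state cleavage rate (min^-1). Sequence is the target site only. Fits with R² ≤ 0 are excluded.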
With GGAGAGGAUACUAUUCAACCUAGUACCUCA, the “pre-steady-state target cleavage rate” value worked out at 0.00256 ± 0.0017.

Regarding GGAGACCUUACAUUACAACCUACUACCUCA, the “pre-steady-state target cleavage rate” value is 0.00334 ± 0.0033. In the case of GGAGUGGAUACUAUACAUACCUACUACCUCA, the “pre-steady-state target cleavage rate” value is 0.0107 ± 0.0063. The value for GGAGACGAUACUAUACAACCUACUAUCCUCA was 0.0049 ± 0.0014; that for GGAGACGAUACAAUACAACCUUCUACCUCA was 0.00327 ± 0.0022; that for GGAGACGAUUCUAUACAACCUACAACCUCA was 0.00277 ± 0.0012.

Regarding GGAGACCUAACUAUACAACCUACGACCUCA, the “pre-steady-state target cleavage rate” value is 0.00261 ± 0.0025. Take GGAGUGGAAACUAUACAUCCUACUACCUCA: the “pre-steady-state target cleavage rate” value stood at 0.0101 ± 0.0045. Turning to GGAGAGGAAACUAUACAACGUACUACCUCA, the “pre-steady-state target cleavage rate” value was determined as 0.00339 ± 0.0016. The value for GGAGACCAUACUAGUACAACCUACUACCUCA was 0.00796 ± 0.0044. To GGAGUGGAUACUAUACAACCUACCACCUCA belongs 0.00271 ± 0.0014; to GGAGUGGAAACUAUACAACCUACUACGUCA, 0.00326 ± 0.0026; to GGAGAGGAUACUAUACAUCCUACUACCUCA, 0.0116 ± 0.0055. The value for GGAGUGGAUACAAUACAACCUAGUACCUCA was 0.00305 ± 0.0021; that for GGAGUGGAUACUAUACAACCCUACUACCUCA was 0.00375 ± 0.0023. For the sequence GGAGAGGAUACAAUACAUCCUACUACCUCA, the “pre-steady-state target cleavage rate” value stood at 0.00771 ± 0.0035. GGAGUGGAUACUAUACAACCUAGAUCCUCA: the “pre-steady-state target cleavage rate” value was 0.00311 ± 0.0016. For the sequence GGAGACCAUACUAUACAACCUACUCCCUCA, the “pre-steady-state target cleavage rate” value is 0.00669 ± 0.0039.

Turning to GGAGACGAUACUAUACAUCCUACUUCCUCA, the “pre-steady-state target cleavage rate” value came to 0.00415 ± 0.0023.

For the sequence GGAGACGAUACUAUACAACGUACAACCUCA, the “pre-steady-state target cleavage rate” value came to 0.00279 ± 0.0018. To GGAGUGGAUACUAUACAACGAACUACCUCA belongs 0.00257 ± 0.0018.

With GGAGUCGGAUACUAUACAACCUACUACCUCA, the “pre-steady-state target cleavage rate” value came out at 0.0621 ± 0.024. To GGAGAGGAUACAAUACAACCUUCUACCUCA belongs 0.00307 ± 0.0023; to GGAGAGGAUACAAUACAACCUACUACCUGA, 0.0036 ± 0.0016; to GGAGACCAUACUAUACAACCUACUACGUGA, 0.0051 ± 0.0028. To GGAGACCAUACUAUACAACCAUACUACCUCA belongs 0.00431 ± 0.003.

Turning to GGAGACGAUACUAUACAACCUACUACCGUCA, the “pre-steady-state target cleavage rate” value is 0.00873 ± 0.0037. To GGAGACGAUACUAUACAUCGUACUACCUCA belongs 0.00254 ± 0.0012; to GGAGACGAUUCUAUAGAACCUACUACCUCA, 0.00226 ± 0.0018; to GGAGACGAUACUAUACAACCUACUAGCUCA, 0.00381 ± 0.0011.

Turning to GGAGUGGAUACUAUACAACCUACCUACCUCA, the “pre-steady-state target cleavage rate” value was 0.00423 ± 0.0017.

Take GGAGAGGAUACUAUACAACGCUACUACCUCA: the “pre-steady-state target cleavage rate” value was 0.00523 ± 0.0033.

GGAGAGGAUACUUUACAACCUAGUACCUCA: the “pre-steady-state target cleavage rate” value was 0.00261 ± 0.0016.

Consider GGAGACCUUACUAUACAAACCUACUACCUCA, for which the “pre-steady-state target cleavage rate” value worked out at 0.0103 ± 0.0047. Regarding GGAGACCUAACUAUACAACGUACUACGUCA, the “pre-steady-state target cleavage rate” value was found to be 0.00291 ± 0.0026. The value for GGAGACGAUACUAUACAACCUACUAUCUCA was 0.00856 ± 0.0034.

For the sequence GGAGUGGAUACUAUACAACCUACGACCUCA, the “pre-steady-state target cleavage rate” value came to 0.00416 ± 0.0017. To GGAGACCUAUCAUAUACAACCUACUACCUCA belongs 0.0103 ± 0.0048. As for GGAGACCUUACUCUACAACCUACUACCUCA, the “pre-steady-state target cleavage rate” value worked out at 0.0532 ± 0.019.

For the sequence GGAGACGAUACUAUACAACCUACAUCCUCA, the “pre-steady-state target cleavage rate” value came out at 0.00353 ± 0.0014.
